# Screening data deposited in PubChem by Broad Institute.
# CDK5 p35 inh: inhibitors of human CDK5/p35 kinase, primary screen, biochemical, single concentration. inhibition, % at 10 µM. Cyclin-dependent kinase 5 (Homo sapiens) + Cyclin-dependent kinase 5 activator 1 (Homo …. 330,000 compounds, 0.01% hits. AID 488839, 2010. Recombinant CDK5/p35, ADP-Glo luminescence, 60 min;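 active = highest replicate inhibition of at least 50% and at least 75% of replicates reaching 50%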;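 note: plate controls were DMSO neutral control for no effect and GW8510 at 10 µM for full effect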
# Target sequence (Q00535 whole entry, looked up): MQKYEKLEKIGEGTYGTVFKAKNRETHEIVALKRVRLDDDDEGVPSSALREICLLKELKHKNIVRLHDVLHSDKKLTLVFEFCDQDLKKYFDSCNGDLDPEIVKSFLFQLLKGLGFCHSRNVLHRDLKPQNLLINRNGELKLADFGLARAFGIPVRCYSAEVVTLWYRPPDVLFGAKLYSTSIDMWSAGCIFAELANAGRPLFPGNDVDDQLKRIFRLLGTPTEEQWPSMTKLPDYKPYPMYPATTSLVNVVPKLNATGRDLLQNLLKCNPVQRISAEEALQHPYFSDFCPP
# Target sequence (Q15078 whole entry, looked up): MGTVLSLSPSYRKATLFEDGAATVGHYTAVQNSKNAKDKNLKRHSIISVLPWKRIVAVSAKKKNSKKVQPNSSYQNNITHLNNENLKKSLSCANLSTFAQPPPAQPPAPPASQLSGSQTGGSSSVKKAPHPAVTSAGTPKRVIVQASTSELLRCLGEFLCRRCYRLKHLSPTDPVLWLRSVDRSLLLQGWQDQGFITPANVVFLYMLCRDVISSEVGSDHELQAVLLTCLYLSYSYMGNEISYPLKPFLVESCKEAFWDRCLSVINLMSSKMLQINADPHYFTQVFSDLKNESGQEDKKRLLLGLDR
# CASP6 VEID inh: human caspase-6 inhibitors, primary screen, biochemical, VEID-R110 fluorescence, single point, set 2. purified caspase-6, Z-VEID-R110 cleavage fluorescence. inhibition, % at 12.5 µM. 350,000 compounds, 0.53% hits. P55212. AID 686996, 2013;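 active = mean inhibition across replicates at least about 35%, with every replicate also reaching that limit, limit read from the data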;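 note: 0% = median of neutral control wells and 100% = no fluorescence left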
# ALR inh: inhibitors of human ALR sulfhydryl oxidase, primary screen, biochemical, H2O2 detection, HRP-luminol luminescence, single point | FAD-linked sulfhydryl oxidase ALR (Homo sapiens), P55789 | purified ALR, DTT oxidation | inhibition, % (concentration not given with the values) | 290,000 compounds, 3.8% hits;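 active = mean replicate inhibition above about 79%, with every replicate also reaching it, limit read from the data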
# N-glyco inh: increase of ERlucT glycosylation luciferase signal, primary screen, N-linked glycosylation inhibitor project, D54 ERlucT cells, luminescence, set 2 | AID 588692, 2011 | D54 ERlucT glycosylation luciferase reporter, 24 h; percent of 100 nM tunicamycin response | reporter increase, % at 12.5 µM | 360,000 compounds, 0.23% hits;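 active = mean luciferase reporter signal, scaled so untreated is 0 and the glycosylation-blocking control 100, at or above a set limit in every replicate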;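 note: luciferase carries N-glycosylation sites so blocking glycosylation raises the light; 0% = median of neutral control wells and 100% = median of 100 nM tunicamycin wells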
# NSD2 HMT inh: NSD2 histone methyltransferase inhibitors, primary screen, biochemical, AlphaScreen, single concentration, set 2. Histone-lysine N-methyltransferase NSD2 (Homo sapiens), O96028. NSD2 peptide methylation, 120 min. inhibition, % at 12.5 µM. 310,000 compounds, 0.54% hits; in the data active = inhibition above about 50%
# Mot1-301 SUMO: yeast Mot1-301 growth rescue at high temperature, primary screen, SUMOylation pathway inhibitor project, S. cerevisiae, ATP luminescence, 38.5C. S. cerevisiae Mot1-301 growth rescue; percent above DMSO median, 100 means doubled. growth rescue, % at 18.8 µM. 320,000 compounds, 1% hits;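 active = every valid replicate shows activation above 250% relative to neutral control wells; inactive = the rest, any valid replicate at or below 250%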;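 note: OY570 slx delta 5 strain wells were the positive control but not used for scaling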
# The depositor's hits bear a star; nt = no result shown. An excerpt weighted towards active compounds, which were near 3.9% of everything screened.
SMILES,CDK5 p35 inh,CASP6 VEID inh,ALR inh,N-glyco inh,NSD2 HMT inh,Mot1-301 SUMO
Cc1ccc(OCCCCN2CCC(C)CC2)cc1,0,nt,-2,-2,6,70
COc1ccc(CNC(=O)C2CCN(S(=O)(=O)c3ccc4nc5c(c(C(=O)O)c4c3)CC(C)CC5)CC2)cc1 (centres undefined),-1,36*,0,1,18,-2
COc1ccc(/C=C/C(=O)NC(=S)NNC(=O)c2cccs2)cc1OC,-2,2,99*,2,-2,6
CC(C)(C)S(=O)N1Cc2cc(C(=O)NCCCN3CCOCC3)nc(-c3cccc(-c4cccc(F)c4)c3)c2[C@H]1CCO (some centres undefined),nt,-3,nt,nt,nt,nt
O=C(O)Cn1cc(C(=S)N2CCOCC2)c2ccccc21,0,nt,98*,-1,-1,-9
COc1cccc(NC(=O)N2C[C@H](O)COC[C@@H]3O[C@H](CC(=O)NC4CCCC4)CC[C@H]32)c1,nt,-3,nt,nt,nt,nt
Cc1ccc(NC2=C(N3CCOCC3)C(=O)c3ccccc3C2=O)cc1,3,nt,8,-12,101*,-10
Cc1nc(-c2ccc(NC(=O)CC(C)C)cc2)cs1,0,nt,100*,-6,-3,9
CCC(=O)N[C@H]1C=C[C@H](CC(=O)NCc2cc(F)cc(F)c2)O[C@@H]1CO,nt,6,nt,nt,nt,nt
Cc1ccc(NC(=O)CSc2nnc(-c3ccco3)c(-c3ccco3)n2)cc1,-1,nt,99*,19,-22,3
CN1CCN2c3ccccc3CC(C#N)(C#N)C2C1 (centres undefined),nt,1,nt,0,0,nt
C[C@@H]1CN([C@@H](C)CO)C(=O)c2cccc(NS(=O)(=O)c3ccc(Cl)cc3)c2O[C@H]1CN(C)C(=O)NC1CCCCC1,nt,0,nt,nt,nt,nt
Cc1[nH]c2ccccc2c1/C=N/NC(=O)CNC(=O)c1ccco1,3,5,95*,3,-2,-5
CCN1CC(=O)N2[C@H](C1)[C@H](c1ccc(Br)cc1)[C@@H]2CO,nt,3,nt,nt,nt,nt
CO[C@H]1CN(C)C(=O)c2ccc(NC(=O)Nc3cc(F)ccc3F)cc2OC[C@H](C)NC[C@@H]1C,nt,-5,nt,nt,nt,nt
CNC[C@@H]1Oc2c(NC(=O)NC(C)C)cccc2C(=O)N([C@H](C)CO)C[C@@H]1C,nt,-3,nt,nt,nt,nt
COc1ccc(NC2CCCN(C(=O)CN3CCOC3=O)C2)cc1OC (centres undefined),-1,7,100*,0,3,16
Cc1ccc(SCc2c(C#N)c3ccccc3n2C)cc1,-1,nt,99*,1,-2,-1
CN(C)c1ccc(CN(C(=O)c2ccco2)C2CCS(=O)(=O)C2)cc1 (centres undefined),1,2,82*,2,15,7
O=C(Nc1cccc(F)c1)N1C[C@@H]2[C@H](c3ccccc31)[C@@H](CO)N2C(=O)C1CCOCC1,nt,3,nt,nt,nt,nt
O=C(NCC1CC1)[C@@H]1[C@@H](CO)[C@@H]2Cn3c(ccc(-c4ccccc4F)c3=O)[C@H]1N2Cc1ccncc1,nt,0,nt,nt,nt,nt
Cc1ccc(/C=N/NC(=O)c2cc(-c3ccc(C)o3)[nH]n2)cc1,0,3,61,12,-5,8
C[C@H]1CN([C@@H](C)CO)C(=O)Cc2cc(NC(=O)Cc3ccccc3)ccc2O[C@H]1CN(C)C,nt,-2,nt,nt,nt,nt
Cn1c(=O)c2c(nc(N/N=C/c3cccs3)n2Cc2ccccc2)n(C)c1=O,0,1,96*,-3,3,4
COc1ccc(-c2n[nH]c(=S)n2-c2ccc3c(c2)OCCO3)cc1,1,nt,91*,2,-1,-16
SMILES,CDK5 p35 inh,CASP6 VEID inh,ALR inh,N-glyco inh,NSD2 HMT inh,Mot1-301 SUMO
CC(=O)Nc1ccc2c(c1)C(=O)c1ccccc1C2=O,-1,nt,-26,3,3,-11
O=C(NNc1nc2cc3c(cc2s1)OCO3)c1cccc(F)c1,1,1,3,2,nt,93
O=C(COC(=O)c1ccc([N+](=O)[O-])s1)NCc1ccc(F)cc1,-3,nt,-30,1,0,13
O=C(CSC1CC(=O)N(c2ccc(C(=O)O)cc2)C1=O)Nc1ccc2ccccc2c1 (centres undefined),-3,5,100*,2,33,15
CCCNC(=O)CS(=O)(=O)Cc1nc(-c2cccc(OC)c2)oc1C,-1,1,98*,-1,nt,-17
Cc1nn(-c2ccccc2)c(N)c1C(O)(CC(=O)C(F)(F)F)C(F)(F)F (centres undefined),1,nt,-7,12,-6,333*
O=C(CCS(=O)(=O)c1ccc(Br)cc1)Nc1cc(F)ccc1F,-1,59*,-5,-6,-2,34
Cc1ccc(-c2nnc(Nc3cccc(O)c3)c3ccccc23)cc1S(=O)(=O)NCCO,1,10,64,0,1,11
Nc1ccc2nc(SCc3cccc(F)c3)sc2c1,0,0,99*,-3,2,241
CC(=O)c1ccc(NC(=O)N2CCN(c3ccc(C)cc3)C(C)C2)cc1 (centres undefined),1,-2,96*,10,1,5
Cc1cc(/C=C2/C(=O)NN(c3ccccc3)C2=O)c(C)n1-c1ccc(O)cc1,3,4,52,-15,12,-11
CC(C)C#Cc1cnc2c(c1)C(=O)N([C@@H](C)CO)C[C@H](C)[C@H](CN(C)C(=O)Nc1cccc(F)c1)O2,nt,1,nt,nt,nt,nt
O=C(COc1ccccc1CNCc1ccccc1)Nc1ccccc1,0,nt,-41,47*,2,-18
C[C@@H]1CN([C@H](C)CO)C(=O)c2cccc(NC(=O)c3cnccn3)c2O[C@H]1CN(C)S(=O)(=O)c1cccs1,nt,-1,nt,nt,nt,nt
Cc1noc(NS(=O)(=O)c2ccc(NC(=O)c3oc4ccc(Cl)cc4c3C)cc2)c1C,-2,0,98*,3,1,2
C[C@@H]1CN([C@H](C)CO)C(=O)Cc2cc(NS(=O)(=O)c3cccs3)ccc2O[C@@H]1CN(C)S(=O)(=O)c1ccccc1,nt,1,nt,nt,nt,nt
COCC(=O)Nc1ccc2c(c1)C(=O)N(C)[C@H]1CC[C@@H](CC(=O)Nc3ccccc3)O[C@@H]1CO2,nt,3,nt,nt,nt,nt
CO[C@@H]1CN(C)C(=O)c2ccc(NC(=O)Nc3ccc(Cl)cc3)cc2OC[C@H](C)N(C(=O)Nc2c(C)noc2C)C[C@H]1C,nt,-2,nt,nt,nt,nt
O=C(NCC1CC1)[C@H]1[C@H](CO)[C@H]2Cn3c(ccc(-c4ccc(F)cc4)c3=O)[C@@H]1N2,nt,-4,nt,nt,nt,nt
